The source made the active and inactive calls.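 Rule for the calls: active = cell event count below 40, meaning activity score above 60 where score is 100 minus count; inactive = the rest.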

This experiment in a line: cytotoxicity in LNCaP prostate cells – cell-based, cell event count, single point, cytotoxicity control for prostate differentiation activator project, confirmation (AID 1076).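 Note: counts scatter-gated live cells after medium removal discards detached dead cells.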 Conditions: LNCaP cell loss, flow cytometry event count, 4 d, stronger effect = lower value.

With `CCOC(=O)c1c(-c2ccc(C)o2)csc1NC(=O)CN1CCN(CC)CC1`, the cell event count (at 100 µM) is 27 (inactive) and the cell event count (event count, at 10 µM) is 170.

Take `CCCS(=O)(=O)N1CCCC(C(=O)NCCCN2CCN(c3ccccc3F)CC2)C1` (stereo unspecified): the cell event count by setting is: (at 100 µM) 110 (inactive); (event count, at 10 µM) 168.

For the molecule `Cc1oc(-c2ccc(Cl)cc2)nc1CN1CCCC(C(=O)NCc2ccco2)C1` (stereo unspecified), the cell event count was 27 (inactive) (at 100 µM) and 248 (event count, at 10 µM).

As for `CCN1C=C(Cc2cccs2)C2=C(C1)C(c1cccs1)C(C#N)=C(N)O2` (stereo unspecified), the cell event count runs as follows: (at 100 µM) 40 (inactive); (event count, at 10 µM) 200.

In the case of `CCn1c(C(=O)NCCCN2CCc3ccccc3C2)cc2sccc21`, the cell event count is, setting by setting: (at 100 µM) 16 (inactive); (event count, at 10 µM) 380.

Take `Cn1nc(-c2ccc(Cl)cc2)c2cc(C(=O)NCCCN3CCOCC3)sc21`: the cell event count by setting is: (at 100 µM) 33 (inactive); (event count, at 10 µM) 184.

As for `Cn1c(C(=O)NCCCN2CCN(c3ccccc3F)CC2)cc2c(=O)n(C)c3ccccc3c21`, the cell event count (at 100 µM) was 5 (inactive) and the cell event count (event count, at 10 µM) amounted to 170.

Turning to `O=C(Nc1c(C(=O)N2CCOCC2)cnn1-c1ccccc1)c1ccco1`, the cell event count was 201 (inactive) (at 100 µM) and 124 (event count, at 10 µM).

`O=C(CCNC(=O)Cn1ccc2ccccc2c1=O)NCCCN1CCN(c2ccc(F)cc2)CC1`: the cell event count reads like this: (at 100 µM) 156 (inactive); (event count, at 10 µM) 91.5.

Consider `Cc1cc(=O)n2nc(N3CCCC3C(=O)NCc3ccccn3)sc2n1` (stereo unspecified), for which the cell event count is, setting by setting: (at 100 µM) 101 (inactive); (event count, at 10 µM) 61.

As to `CCOC(=O)N1CCN(C(=O)CCc2c(C)nc3c(c(C)nn3-c3ccc(C)c(C)c3)c2C)CC1`, the cell event count is 5 (inactive) (at 100 µM) and 222 (event count, at 10 µM).

`Cc1nc2nc(C)c(CCC(=O)NCCCN3CCN(c4cccc(Cl)c4)CC3)c(C)n2n1`: the cell event count was 43 (inactive) (at 100 µM) and 61 (event count, at 10 µM).

`COc1ccc(/C=N/c2nc3ccccc3n2C)cc1OC`: the cell event count was 90 (inactive) (at 100 µM) and 35.5 (event count, at 10 µM).

(Values after PubChem BioAssay AID1076 (NMMLSC, 2008).)
